Compound activity from PubChem.
GCN5L2 inh: inhibitors of human GCN5L2 histone acetyltransferase | Q92830 | GCN5L2 HAT assay, ThioGlo1 CoA-SH fluorescence | Potency, µM (doses to about 58.9 µM), most hits filed as inhibitors | 390,000 compounds, 0.21% hits | AID 504327
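ThioGlo1-coupled HAT assay: 20nM GCN5L2, 70uM acetyl-CoA, 75uM H3(1-25) peptide, pH 7.5. Fluorescence read at 340/540nm at start and after 20 min at room temperature.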
WRN helicase inh-1: inhibitors of human WRN helicase | Q14191 | WRN helicase unwinding, fluorescent forked duplex, kinetic | Potency, µM (top dose mostly 114 µM), actives largely listed as inhibitors | 360,000 compounds, 0.46% hits; note: nearly all actives have a fitted effect of over 55% in size
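Enzyme (20 nM final) and test compound sit together 15 min at room temperature before substrate addition. Substrate is a single-forked duplex oligonucleotide (100 nM) labelled with fluorophore and quencher, with 2 mM ATP; helicase unwinding raises red fluorescence, read kinetically.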
BLM helicase inh-1: inhibitors of human Bloom syndrome helicase BLM; 350,000 compounds, 0.2% hits; P54132; Potency, µM (series often up to 56.1 µM), usual class: inhibitors; recombinant BLM DNA unwinding, fluorescence dequenching; AID 2528; note: nearly all actives have a fitted effect of over 35% in size
APEX1 inh: APE1 (human) endonuclease inhibition | P27695 | recombinant APE1, TAMRA/BHQ-2 abasic DNA cleavage fluorescence | Potency, µM (doses to about 65.8 µM), most hits filed as inhibitors | 350,000 compounds, 0.35% hits | AID 2517; note: nearly all actives have a fitted effect of over 55% in size
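Enzyme (0.75 nM final) and test compound are incubated 15 min at room temperature before adding 50 nM quenched THF abasic-site duplex. Cleavage dequenches TAMRA, followed at 525/598 nm over three reads one minute apart.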
ERG Ets-DNA blk: blocks human ERG Ets domain binding to DNA; P11308; fluorescence polarization, His-ERG Ets domain / labelled DNA; Potency, µM (titrated, usually from 76.9 µM), hits mostly inhibitors; 370,000 compounds, 0.028% hits; AID 624246; active = well fitted inhibition curve with a large enough effect in the polarisation, with a control signal flat; inconclusive = small, poorly fitted or top-dose-only effect, or effect the other way, or a change in a side signal; inactive = no such curve, though single readings can be large or run the other way; the % refers to the polarisation;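 note: polarization taken with two DNA probes labelled with fluorescein and Texas red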
Target sequence (P11308 whole entry, looked up, the tested form may be a part): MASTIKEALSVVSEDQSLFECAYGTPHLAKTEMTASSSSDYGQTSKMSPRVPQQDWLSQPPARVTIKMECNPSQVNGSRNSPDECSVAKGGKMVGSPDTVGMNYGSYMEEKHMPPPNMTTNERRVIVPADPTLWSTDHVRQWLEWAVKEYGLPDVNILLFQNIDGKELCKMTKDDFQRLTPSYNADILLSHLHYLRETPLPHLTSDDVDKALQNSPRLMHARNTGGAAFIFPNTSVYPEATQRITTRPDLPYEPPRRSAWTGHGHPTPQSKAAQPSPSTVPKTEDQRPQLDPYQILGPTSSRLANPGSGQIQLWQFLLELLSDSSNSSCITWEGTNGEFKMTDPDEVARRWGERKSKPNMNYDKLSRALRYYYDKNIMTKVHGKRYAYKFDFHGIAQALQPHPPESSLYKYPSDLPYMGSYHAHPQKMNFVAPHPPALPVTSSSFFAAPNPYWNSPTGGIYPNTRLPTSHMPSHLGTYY
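His-tagged ERG Ets domain (1 uM in the protein solution; 300mM KCl, 50mM Tris-HCl, 1mM EDTA, 1mM DTT, pH 7.5) received compound, then a probe mix of 5 nM fluorescein-DNA and 100nM Texas-615-DNA. Fluorescence polarization was read for both dyes.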
RECQ1 inh-1: inhibitors of human RECQ1 DNA helicase. RECQ1 DNA unwinding, red fluorescence kinetic read. Potency, µM (series often up to 57.3 µM), usual class: inhibitors. P46063. 240,000 compounds, 0.54% hits; note: nearly all actives have a fitted effect of over 30% in size
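50 nM RECQ1T1 preincubated 15 min with compound in Tris pH 8.0 buffer with MgCl2, DTT, Tween-20 and 2.5 ug/ml poly(dI-dC); started with 200 nM TAMRA/BHQ-2 forked duplex and 2 mM ATP. Unwinding read as fluorescence (525/598 nm), two reads 2 h apart.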
BLM inh: BLM (human) helicase inhibition, confirmation | shares compounds with BLM helicase inh-1 | BLM DNA unwinding, fluorescence quenching, biochemical | Potency, µM, usual class: inhibitors | 220 compounds, 40% hits;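 note: strand separation dequenches TAMRA so unwinding raises red fluorescence; series mostly up to about 69 µM; nearly all actives have a fitted effect of over 45% in size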
RECQ1 inh conf: confirmation of human RECQ1 helicase inhibitors | shares compounds with RECQ1 inh-1 | RECQ1 helicase DNA unwinding, fluorescence | Potency, µM (top dose mostly 229 µM), actives largely listed as inhibitors | 610 compounds, 28% hits | AID 2708; note: nearly all actives have a fitted effect of over 45% in size
RECQ1 inh-2: blocks human RECQ1 DNA unwinding; 1,100 compounds, 15% hits; shares compounds with RECQ1 inh-1; recombinant RECQ1 DNA unwinding, red fluorescence; AID 504841; Potency, µM (highest dose often 119 µM), usual class: inhibitors; note: nearly all actives have a fitted effect of over 50% in size
WRN helicase inh-2: WRN helicase inhibition, cherry-pick retest | WRN helicase DNA unwinding, fluorescence kinetic | Potency, µM (doses to about 57.1 µM), hits mostly inhibitors | shares compounds with WRN helicase inh-1 | 610 compounds, 63% hits; note: nearly all actives have a fitted effect of over 65% in size
TO DNA binding: DNA binding via thiazole orange displacement; shares compounds with WRN helicase inh-1; thiazole orange DNA binding displacement, fluorescence; Potency, µM (series often up to 57.1 µM), hits mostly inhibitors; 610 compounds, 10% hits;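 note: drop in dye fluorescence marks compound binding to DNA; nearly all actives have a fitted effect of over 60% in size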
BLM helicase inh-2: blocks human BLM helicase in WRN counterscreen. shares compounds with WRN helicase inh-1. 610 compounds, 60% hits. Recombinant BLM helicase DNA unwinding, red fluorescence. Potency, µM (titrated, usually from 57.1 µM), most hits filed as inhibitors. AID 720503; note: nearly all actives have a fitted effect of over 60% in size
Large screens that a line does not name were inactive (follow-up assays come after a bar, where shown). Shown are actives, neighbours in structure and some others; about 0.88% of the full set was active somewhere. Unless noted, calls come from the whole dose curve; as a rule, active = well fitted curve in the direction sought with a large enough effect; inconclusive = small, poorly fitted or top-dose-only effect, or another doubt; inactive = no such curve, though single readings can be large; an effect the other way counts as inactive or inconclusive.

CCOc1ccccc1C(=O)NCC(=O)NNC(=O)c1cccc(S(=O)(=O)Nc2ccc(OC)cc2)c1	none (no result: BLM helicase inh-1, RECQ1 inh-1)
O=C(Nc1ccc2oc(-c3ccccc3F)nc2c1)c1ccccc1Cl	none (no result: WRN helicase inh-1, APEX1 inh, RECQ1 inh-1)
CCCCNCC	none (no result: GCN5L2 inh, WRN helicase inh-1, BLM helicase inh-1, ERG Ets-DNA blk)
CCc1nc2c(OCc3ccc(C(=O)N(C)C)cc3)cccn2c1N(C)C(=O)c1ccc(C)cc1	none (no result: GCN5L2 inh, BLM helicase inh-1, APEX1 inh, ERG Ets-DNA blk, RECQ1 inh-1)
CCCNC(=O)COCc1cc(-c2ccc(F)cc2)on1	none (no result: WRN helicase inh-1, APEX1 inh, RECQ1 inh-1)
O=C(O)c1cccc(-n2cccc2/C=C2/NC(=O)N(c3ccc(Cl)cc3)C2=O)c1	GCN5L2 inh 8.9µM, WRN helicase inh-1 3.2µM, BLM helicase inh-1 3.5µM, APEX1 inh 2µM, RECQ1 inh-1 32µM | BLM inh 14µM | RECQ1 inh conf inconclusive | WRN helicase inh-2 1.4µM | TO DNA binding inconclusive | BLM helicase inh-2 0.17µM
Nc1ccc(Br)c2c1C(=O)c1ccccc1C2=O	GCN5L2 inh inconclusive
CC(C)N1CCc2c(sc(NC(=O)c3ccc4ccccc4c3)c2C(N)=O)C1	none (no result: RECQ1 inh-1)
CCOc1ncccc1C(=O)NNC(=O)c1cccc(S(=O)(=O)Nc2ccc(OC)cc2)c1	WRN helicase inh-1 inconclusive (no result: RECQ1 inh-1) | WRN helicase inh-2 inactive | TO DNA binding inactive | BLM helicase inh-2 inactive
COc1ccccc1-n1c(SCC(=O)Nc2cccc3ccccc23)nc(O)cc1=O	RECQ1 inh-1 inconclusive | RECQ1 inh-2 inactive
COc1cc(OC)cc(C(=O)NCc2ccc3c(c2)cc(C)n3C)c1	RECQ1 inh-1 inconclusive
COc1ccc(-c2ccc(=O)n(CC(=O)Nc3ccccc3C(F)(F)F)n2)cc1	none (no result: WRN helicase inh-1, APEX1 inh, RECQ1 inh-1)
COc1ccc(-n2c(O)c(/C=N/Nc3nc(C)cc(C)n3)c3ccccc3c2=O)cc1OC	none
N#Cc1c(N2CCN(C(=O)c3ccccc3Cl)CC2)nc(-c2ccccc2)c2c1CCCC2	none
CCOC(=O)N1CCC(N2Cc3cccc(C(=O)NCc4ccc(OC)cc4)c3C2=O)CC1	none (no result: WRN helicase inh-1, ERG Ets-DNA blk)
O=[N+]([O-])c1cc(S(=O)(=O)C(F)(F)F)ccc1N1CCN(c2ccccc2)CC1	RECQ1 inh-1 inconclusive | RECQ1 inh-2 inactive
O=C(c1ccc(OCCN2CCCCC2)cc1)c1c(-c2ccc(O)cc2)sc2cc(O)ccc12	RECQ1 inh-1 inconclusive | RECQ1 inh-2 inactive
CC(C)(O)C#CC#CCN1CCOCC1	RECQ1 inh-1 inconclusive | RECQ1 inh-2 inactive
COC(=O)c1ccc(C(=O)OC)c(NC(=O)N2CC3CCCN3c3ccccc32)c1 (centres undefined)	none (no result: WRN helicase inh-1, APEX1 inh, RECQ1 inh-1)
